Assay results as given in PubChem BioAssay (NCI).
The panel holds about 83,000 compounds, 20% with a hit somewhere; the sample as a whole holds those more often.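 Percent growth is the endpoint: 0 to 100 indicates growth inhibition (40 means 60% inhibition), 0 means no net growth, and negative values indicate cell death.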 A number with no mark means an inactive call. Active and inactive are the calls of the source. How the source made its calls: active means growth percent below 10; inactive means the rest.

System: NCI/ADR-RES ovarian
Experiment: NCI-60 one-dose screen, 48 h (100 = growth as untreated, 0 = no growth, -100 = all killed)
Conditions: 10 µM unless noted

In order of falling growth:
1. Cc1ccc(C(=O)Cc2ccccc2)c(O)c1  108%
2. Cc1ccc2nc(SCC(=O)Nc3ccc(-c4nc5ccccc5s4)c(Cl)c3)[nH]c2c1  107%
3. CC(NC(N)=S)c1ccccc1 (stereo not given)  106%
4. COc1ccc2c(c1)CC[C@@H]1[C@@H]2CC[C@]2(C)[C@@H](O)C(=O)C[C@@H]12  105%
5. CCOC(=O)C1=CCC(n2cc(C)c(=O)[nH]c2=O)O1 (stereo not given)  101%
6. CC(=O)[C@H]1CC[C@H]2[C@@H]3C[C@H](C)C4=CC(=O)CC[C@]4(C)[C@H]3C(=O)C[C@]12C  98.7%
7. O=C(CC(C(=O)c1ccccc1)N1CCN(Cc2ccccc2)CC1)c1ccccc1 (stereo not given)  97.1%
8. C[C@]12CCC(=O)C=C1CC[C@H]1[C@@H]3C[C@@H](O)[C@](O)(C(=O)CO)[C@@]3(C)C[C@H](O)[C@@]12F  95.4%
9. NS(=O)(=O)c1ccc(-n2ncc3c(NC4CCCCC4)ncnc32)cc1  88.6%
10. c1ccc(CN=C(NCc2ccccc2)NCc2ccccc2)cc1  86%
11. C[C@@H]1CN(c2nc3c(cc2F)c(=O)c(C(=O)O)cn3C(C)(C)C)C[C@H](C)N1  80.6%
12. ICCC(c1ccccc1)(c1ccccc1)c1ccccc1  74.6%
13. O=C(Nc1ccc2c(c1)C(=O)c1ccccc1-2)c1ccccc1  70.4%
14. Oc1ccc(/C=N/Nc2nc3ccccc3s2)c(O)c1  17.7%

With O=CNc1ccc2c(c1)Cc1cc([N+](=O)[O-])ccc1-2 the growth was 3.1% (active).
